Compound activity: PubChem, Broad Institute
A selection follows.
aSyn 5UTR act: Activators via SNCA 5'UTR binding, MLPCN; alpha-synuclein 5'UTR reporter, activators screen; activity score, % (tested at 7.5 µM), hits read low; hit rate 7.1% among 300,000; in the data active = activity score below about -60%
* marks the source's active call; other numbers are inactive results.

SMILES	aSyn 5UTR act
CC(CC(=O)c1cccs1)CC(=O)c1cccs1	-144*
Cc1ccc(Cn2nc(-c3ccccc3)nc2-c2ccccc2)cc1	-154*
Cc1ccsc1/C=N/NC(=O)Nc1ccccc1	-162*
COc1ccc(/C=N/NC(=O)c2cc3c(OC)ccc(OC)c3[nH]2)cc1O	68
CC1CC(C)CN(c2ncnc3c2cnn3-c2ccc(Cl)cc2)C1 (stereo not given)	-99*
O=C(Nc1ccc2c(c1)OCCO2)c1ccc(CN2CCOCC2)cc1	-148*
Cc1ccc(NC(=O)COC(=O)c2cccc3c2C(=O)c2ccccc2C3=O)c(C)c1	52
O=C(Nc1ccc(N2CCN(Cc3ccccc3)CC2)cc1)c1ccco1	-86*
COc1ccc(CNC[C@@H](CCCCN(C)Cc2ccc(OC)cc2)N2C[C@H](c3ccccc3)N(CCc3ccc(Cl)c(Cl)c3)C(=O)C2=O)cc1	92
CC(=O)c1ccc2c(c1)Cc1cc(C(C)=O)ccc1-2	-125*
S=C(c1ccc(-c2ccc(Br)cc2)o1)N1CCOCC1	-178*
COc1ccc(NC(=O)Nc2ccc([N+](=O)[O-])cc2)cn1	-102*
Cn1ccsc1=NC(=O)c1cccc(OC(F)F)c1	-128*
CC(=O)c1ccc(NC(=O)c2cc(C)nc3ccccc23)cc1	-101*
CCCC#Cc1ccc2c(c1)COc1c3ccccc3nn1-2	-76*
COc1ccc(/C=N/NC(=O)c2cccnc2)cc1COc1ccc([N+](=O)[O-])cc1	-75*
CC(C)c1ccc(/C=C2\SC(=O)N(CC(=O)NC3C=CS(=O)(=O)C3)C2=O)cc1 (stereo not given)	-69*
Cc1ccccc1/C=N/Nc1ncnc2nc[nH]c12	-71*
Cc1ccc(C(=O)Nc2ccc(F)cc2)o1	-73*
CN=c1scc(-c2ccccc2F)n1/N=C(\C)c1cccnc1	-163*
CN(C)/N=C/c1ccc(N2CCOCC2)cc1	-96*
O=C(N/N=C/c1cccs1)c1c[nH]c2ccccc12	-158*
COc1ccccc1NC(=O)COc1ccc(C(F)(F)F)cc1[N+](=O)[O-]	-73*
Cc1ccsc1/C=N/NC(=O)c1ccco1	-81*
CC(=O)Oc1ccc2occ(C(=O)c3cccs3)c2c1	-175*
SMILES	aSyn 5UTR act
COc1ccc(NC(=O)CC2CC3CCC2C3)cn1 (stereo not given)	-68*
CC(C)(O)C#Cc1ccc(C(=O)NC2CCCCC2)s1	-98*
Cc1ccc2c(c1)sc(=NC(=O)c1cccs1)n2C	85
COc1ccc(N(C)C(=O)c2ccc3c(Cl)c4c(nc3c2)CCCC4)c(OC)c1	-88*
Nc1nnc(/C=C/c2ccccc2Cl)s1	-81*
COC(=O)c1ccc(NC(=O)c2cccc(OC)c2)cc1	-255*
Cc1ccc(-c2csc(NC(=O)c3ccc(-c4ccccc4)cc3)n2)o1	-122*
Cc1ccc(/C=N/N2CCN(c3ccccc3)CC2)cc1	-100*
Cc1cc(C)n(-c2nc(Nc3ccccc3C(F)(F)F)nc(-n3nc(C)cc3C)n2)n1	62
Cc1ccc2c(Cl)c(C(=O)NCCc3ccccc3)sc2c1	-166*
CC(=O)Nc1ccc2nc(N)sc2c1	-107*
O=C(Nc1ccc(OCc2ccccc2Cl)cc1)c1cccnc1	90
O=[N+]([O-])c1ccccc1/C=N/Nc1nccnc1Cl	-184*
COc1ccc(CNC(=O)C(C)Sc2nc3ccccc3c(=O)n2CCCN2CCOCC2)cc1 (stereo not given)	38
COc1cc(/C=C/C(=O)c2ccc(O)cc2)ccc1OCC#N	-134*
CSc1ccccc1OCc1cc(C(=O)N2CCN(C3CCCC3)C(=O)C2)no1	-112*
CCOC(=O)N1CCN(S(=O)(=O)c2ccc(C(=O)NNc3nc4ccc(Cl)cc4s3)cc2)CC1	67
Cc1ccc(NC(=O)C(C)N=C2NS(=O)(=O)c3ccccc32)cc1F (stereo not given)	-96*
CC(C)OC(=O)CSc1nc2c(cc1C#N)CCCCC2	-166*
Cc1nc(NC(=O)c2ccc(OCC(C)C)cc2)sc1Cc1ccc2c(c1)OCO2	-85*
COC(=O)C1C(=O)c2c([nH]c(C(=O)OC3CCCCC3)c2C)CC1C (stereo not given)	-178*
CC(C)C(O)C1CCN(Cc2nc(-c3cccs3)no2)CC1 (stereo not given)	-108*
O=C(Nc1ccc(F)cc1F)Nc1ccc(F)cc1F	-87*
COCCNc1ncnc2c1cnn2-c1ccc(Cl)cc1	-78*
CCOc1ccc2nc(SCc3ccc(F)cc3)sc2c1	-68*
SMILES	aSyn 5UTR act
Cc1ccc(-n2c(-c3ccc(Br)cc3)c[n+]3c2CCc2ccc4cccnc4c2-3)cc1	86
CN(C)C(/C=C/Nc1ccc(F)cc1)=C(C#N)C#N	-63*
Cc1cc(C)nc(N/N=C/c2ccccc2Cl)n1	-88*
Nc1nn2cc(-c3ccccc3)nc2c2ccccc12	-112*
CCCCOc1ccc(CSc2nc(C)[nH]c2[N+](=O)[O-])cc1[N+](=O)[O-]	-65*
Cc1ccc(NCCC(=O)c2cccs2)cc1Cl	-87*
COc1ccc(NC(=O)Nc2ccccc2SC)cc1	-113*
O=S(=O)(Cc1cc(-c2ccccc2Cl)no1)c1ccccc1	-130*
CC(C)(C)C(=O)N1CCN(c2ccc([N+](=O)[O-])cc2Cl)CC1	-64*
CO/N=C/CC(=O)c1cnc(-c2ccc(Cl)cc2)s1	-79*
CCN1C(=O)/C(=C/N2CCc3ccccc32)SC1=S	-190*
COCc1nc2oc3ccc(C)cc3c(=O)c2cc1C(=O)OC	-270*
CC1=C(CO)C(=O)OC([C@@H](C)C2CC[C@H]3C4C[C@H]5O[C@]56[C@@H](O)C=CC(=O)[C@]6(C)C4CC[C@]23C)C1 (stereo not given in full)	-91*
Cc1nc2ccc(NC(=O)NCCCO)cc2s1	-64*
Cc1cc(C(=O)CSc2nnnn2C)c(C)n1Cc1ccco1	-109*
N/C(=N\c1nc2ccccc2o1)NC(=O)c1ccccc1	-194*
Cc1cccc(NC(=O)Nc2ccc(C)c(C)c2)n1	-120*
Cc1ccc(O)c(NC(=O)c2cc(-c3ccccc3Cl)on2)c1	-173*
O=C(O)c1cc(O)c2c(c1)C(=O)c1cc(O)cc(O)c1C2=O	-81*
CN1CCSc2ccc(C(=O)Nc3cccc(F)c3)cc21	-134*
CC(c1ccccn1)N(C)C(=O)c1ccc2nc(Cc3ccccc3F)oc2c1 (stereo not given)	-102*
Cc1ccc(NC(=O)/C=C/c2ccc([N+](=O)[O-])s2)cc1	-212*
O=C(Nc1ccc(Cl)c(Cl)c1)OCc1cccnc1	-73*
O=C(CN1CCC(NC(=O)c2cccc(F)c2)CC1)Nc1ccc(Br)cc1	68
CN(C)S(=O)(=O)c1ccc(C(=O)Nc2nc3ccccc3[nH]2)cc1	-109*
SMILES	aSyn 5UTR act
N=c1oc2cc(O)ccc2cc1C(=O)Nc1ccc(Cl)cc1	-126*
Cc1ccc(N2C(=O)c3cccc4c([N+](=O)[O-])ccc(c34)C2=O)c2cccnc12	56
Fc1ccccc1C1CCN(Cc2nc(CC3CC3)no2)C1 (stereo not given)	-82*
CCCCCCSc1nsc(NC(C)=O)n1	-97*
Cn1c(C(=O)NCCC2=CCCCC2)cc2c(=O)n3ccccc3nc21	-70*
COc1ccccc1-c1ccc(=O)n(CC(=O)NCc2cccs2)n1	-73*
COc1cc(/C=C/c2ccc(O)cc2)cc(OC)c1	-156*
Cc1nc(N)sc1-c1csc(Nc2ccccn2)n1	-168*
Cc1ccc(-c2nc(C#N)c(NCC3CCCO3)o2)cc1 (stereo not given)	-88*
Cc1ccc(-c2csc(NC(=O)c3cccc(C)c3)c2C(=O)O)cc1	-71*
O=C(Nc1ccc2c(c1)oc1ccccc12)c1ccc(Br)o1	-210*
CCOC(=O)c1ccc(NC(=S)Nc2ccc(Br)cc2N)cc1	-114*
CC(C)NC(=O)CCc1nnc(Cc2cccc(C(F)(F)F)c2)o1	-95*
C(=N\NCc1ccccc1)/c1ccc2nccnc2c1	-106*
COc1ccc(Nc2nc(-c3cccs3)cs2)c(OC)c1	-196*
COc1cccc(/C=N/Nc2cc(Cl)nc(C)n2)c1O	-100*
COc1cc(O)c2c(=O)cc(-c3ccccc3)oc2c1	-145*
